Reference: PubChem BioAssay (NCATS)
Inconclusive results are not listed. Unmarked numbers belong to inactive results. Activity calls are given as the source filed them. Calls come from the whole dose curve.

test: Primary qHTS for inhibitors of MERS-S pseudo-typed particle cell entry (AID 1479149); details: MERS-S pseudotyped particle entry, luciferase; series mostly up to 57.1 µM; activity change, negative = inhibition: at the top concentration; note: nearly all actives have a fitted effect of over 60% in size
% is set by controls: 0 for no effect and ±100 for the full control effect.

| SMILES | outcome | activity change, negative = inhibition [%] |
| --- | --- | --- |
| CC(C)(C)NCC(O)COc1ccccc1OCC1CCCO1 (configuration not stated) | inactive | – |
| O=C(O)C(S)C(S)C(=O)O (configuration not stated) | inactive | – |
| CS(=O)(=O)c1ccc([C@@H](O)[C@@H](CO)NC(=O)C(Cl)Cl)cc1 | inactive | – |
| COc1ccnc(CS(=O)c2nc3ccc(OC(F)F)cc3[nH]2)c1OC (configuration not stated) | – | -0.488 |
| COc1ccc(C(=O)c2ccccc2)c(O)c1 | inactive | – |
| O=C1c2c(O)cccc2Cc2cccc(O)c21 | inactive | – |
| NCC(=O)CCC(=O)O | – | -28 |
| Nc1nc(=O)n([C@@H]2CS[C@H](CO)O2)cc1F | inactive | – |
| O=C(O)c1cccnc1 | inactive | – |
| CO[C@@]1(NC(=O)CSCC#N)C(=O)N2C(C(=O)O)=C(CSc3nnnn3C)CS[C@@H]21 | – | -5.78 |
| CCCCOCCOC(=O)c1cccnc1 | – | -2.21 |
| CC(CC(C#N)(c1ccccc1)C(C)C)N(C)C (configuration not stated) | inactive | – |
| C[C@H](CS)C(=O)N1CCC[C@H]1C(=O)O | inactive | – |
| Cc1cc2c(cc1CC(=O)c1sccc1S(=O)(=O)Nc1onc(C)c1Cl)OCO2 | inactive | – |
| Cc1cc(C)c(NC(=O)CN(CC(=O)O)CC(=O)O)c(C)c1Br | inactive | – |
| CCN(CC)CCNC(=O)c1cc(S(C)(=O)=O)ccc1OC | inactive | – |
| CC(=O)Nc1ccc(OC(=O)c2ccccc2OC(C)=O)cc1 | inactive | – |
| CCOC(=O)/C=C(C)/C=C/C=C(C)/C=C/c1c(C)cc(OC)c(C)c1C | – | 6.9 |
| CCC1(C)CC(=O)NC1=O (configuration not stated) | inactive | – |
| NNC(=O)c1ccncc1 | inactive | – |
| CCO/C([O-])=N/c1c[n+](N2CCOCC2)no1 | inactive | – |
| CCOC(=O)c1ccc(O)cc1 | inactive | – |
